# From PubChem BioAssay (EPA / NIEHS)
# Inconclusive results are not listed. Activity calls are given as the source filed them. How the source made its calls: active means hit-call score of the fitted dose curve at least 0.9, where 1 is the maximum; inconclusive means response in the unintended direction; inactive means score below 0.9.
# How the values were obtained:
# [1] = target: Mitogen-activated protein kinase 3 (Homo sapiens) (UniProt P27361); test: NVS_ENZ_hMAPK3: NovaScreen (NVS) Enzymatic Assay for human Mitogen-Activated Protein Kinase 3 (MAPK 3) (AID 2283177)
# Summary of the method: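 Chemicals were first tested in duplicate at 25 uM, with hits re-run as concentration series (max 50 uM). Recombinant enzyme activity, measured 1 h post-dose in a cell-free format, was read by fluorescence/mobility shift relative to DMSO.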
# [2] = target: human MAP Kinase-Activated Protein Kinase 2 (MAPKAPK2), MAPKAPK2 (gene 9261) (UniProt P49137); test: NVS_ENZ_hMAPKAPK2: NovaScreen (NVS) Enzymatic Assay for human MAP Kinase-Activated Protein Kinase 2 (MAPKAPK2) (AID 2283178)
# Chain of human MAP Kinase-Activated Protein Kinase 2 (MAPKAPK2), MAPKAPK2 (gene 9261) (P49137 whole entry, looked up): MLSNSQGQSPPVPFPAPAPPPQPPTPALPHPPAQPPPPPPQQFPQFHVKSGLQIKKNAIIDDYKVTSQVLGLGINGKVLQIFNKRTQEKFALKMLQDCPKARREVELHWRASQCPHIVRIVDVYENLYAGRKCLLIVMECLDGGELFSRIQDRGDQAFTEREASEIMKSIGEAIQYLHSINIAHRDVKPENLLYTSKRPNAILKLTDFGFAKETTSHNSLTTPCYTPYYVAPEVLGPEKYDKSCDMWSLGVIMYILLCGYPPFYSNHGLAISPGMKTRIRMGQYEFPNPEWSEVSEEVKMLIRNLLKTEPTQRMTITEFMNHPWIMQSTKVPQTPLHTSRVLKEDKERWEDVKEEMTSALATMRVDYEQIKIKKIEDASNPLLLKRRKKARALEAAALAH
# Summary of the method: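 Chemicals screened in duplicate at 25 uM, then to 50 uM top concentration in concentration-response, against recombinant human MAPKAPK2; substrate conversion read 1 hr post-dosing by fluorescence after electrophoretic mobility-shift separation, loss-of-signal relative to DMSO.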
# [3] = target: human Mitogen- and Stress-activated Protein Kinase-1 (Msk1), RPS6KA5 (gene 9252) (UniProt O75582); test: NVS_ENZ_hMsk1: NovaScreen (NVS) Enzymatic Assay for human Mitogen- and Stress-activated Protein Kinase-1 (Msk1) (AID 2283187)
# Chain of human Mitogen- and Stress-activated Protein Kinase-1 (Msk1), RPS6KA5 (gene 9252) (O75582 whole entry, looked up): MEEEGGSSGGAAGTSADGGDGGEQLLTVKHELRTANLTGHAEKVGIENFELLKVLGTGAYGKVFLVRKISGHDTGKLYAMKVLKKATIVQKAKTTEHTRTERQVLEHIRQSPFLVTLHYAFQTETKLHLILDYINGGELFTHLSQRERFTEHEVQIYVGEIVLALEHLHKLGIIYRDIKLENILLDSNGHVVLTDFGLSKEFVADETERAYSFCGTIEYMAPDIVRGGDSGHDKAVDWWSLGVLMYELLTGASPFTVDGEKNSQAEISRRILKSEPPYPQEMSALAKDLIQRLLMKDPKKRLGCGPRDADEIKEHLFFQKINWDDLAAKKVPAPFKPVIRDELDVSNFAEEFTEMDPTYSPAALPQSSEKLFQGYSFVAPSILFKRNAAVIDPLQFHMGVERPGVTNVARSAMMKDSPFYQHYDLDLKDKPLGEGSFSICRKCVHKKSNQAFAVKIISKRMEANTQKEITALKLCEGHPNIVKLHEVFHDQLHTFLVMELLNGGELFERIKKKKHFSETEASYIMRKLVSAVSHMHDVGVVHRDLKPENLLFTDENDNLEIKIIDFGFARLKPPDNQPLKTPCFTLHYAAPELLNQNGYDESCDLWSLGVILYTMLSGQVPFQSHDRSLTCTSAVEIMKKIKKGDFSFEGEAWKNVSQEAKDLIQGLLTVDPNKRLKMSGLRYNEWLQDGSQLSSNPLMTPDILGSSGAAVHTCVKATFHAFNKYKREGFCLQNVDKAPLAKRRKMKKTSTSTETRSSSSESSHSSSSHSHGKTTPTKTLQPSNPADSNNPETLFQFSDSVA
# Summary of the method: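 Chemicals first run in duplicate at 25 uM, with actives followed up in singleton concentration series to 50 uM maximum. Enzyme activity came from substrate/product mobility-shift separation with fluorescence detection after 1 h incubation of the recombinant protein.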
# [4] = target: Serine/threonine-protein phosphatase PP1-alpha catalytic subunit (Homo sapiens) (UniProt P62136); test: NVS_ENZ_hPPP1CA: NovaScreen (NVS) Enzymatic Assay for human Protein Phosphatase 1 Aatalytic subunit Alpha (PPP1CA) (AID 2283200)
# Chain of Serine/threonine-protein phosphatase PP1-alpha catalytic subunit (Homo sapiens) (P62136 whole entry, looked up): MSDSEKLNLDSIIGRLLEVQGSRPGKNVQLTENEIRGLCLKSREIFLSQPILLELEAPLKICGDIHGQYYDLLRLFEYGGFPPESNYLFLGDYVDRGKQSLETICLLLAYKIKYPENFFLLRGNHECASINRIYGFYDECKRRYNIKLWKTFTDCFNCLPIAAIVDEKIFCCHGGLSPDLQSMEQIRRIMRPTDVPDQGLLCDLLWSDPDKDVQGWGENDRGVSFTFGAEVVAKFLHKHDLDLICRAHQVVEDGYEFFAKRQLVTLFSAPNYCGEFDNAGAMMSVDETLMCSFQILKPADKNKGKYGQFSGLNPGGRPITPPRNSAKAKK
# Summary of the method: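 Chemicals were first screened in duplicate at 25 uM, and those passing threshold (e.g. 30% inhibition) were run as concentration series to 50 uM. Cell-free recombinant protein, 1.33 h read, fluorescent substrate/product mobility-shift detection, normalised to DMSO.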
# [5] = target: Tyrosine-protein phosphatase non-receptor type 11 (Homo sapiens) (UniProt Q06124); test: NVS_ENZ_hPTPN11: NovaScreen (NVS) Enzymatic Assay for human Protein Tyrosine Phosphatase Non-receptor Type 11 (PTPN11) (AID 2283202)
# Summary of the method: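 Compounds first tested in duplicate at 25 uM; those reaching ~30% inhibition rerun in singleton concentration-response, top 50 uM. Phosphatase activity measured after 0.5 h by fluorescence with mobility-shift separation, relative to DMSO.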
# [6] = target: human Matrix Metalloproteinase-2 (MMP2), MMP2 (gene 4313) (UniProt P08253); test: NVS_ENZ_hMMP2: NovaScreen (NVS) Enzymatic Assay for human Matrix Metalloproteinase-2 (MMP2) (AID 2283184)
# Chain of human Matrix Metalloproteinase-2 (MMP2), MMP2 (gene 4313) (P08253 whole entry, looked up): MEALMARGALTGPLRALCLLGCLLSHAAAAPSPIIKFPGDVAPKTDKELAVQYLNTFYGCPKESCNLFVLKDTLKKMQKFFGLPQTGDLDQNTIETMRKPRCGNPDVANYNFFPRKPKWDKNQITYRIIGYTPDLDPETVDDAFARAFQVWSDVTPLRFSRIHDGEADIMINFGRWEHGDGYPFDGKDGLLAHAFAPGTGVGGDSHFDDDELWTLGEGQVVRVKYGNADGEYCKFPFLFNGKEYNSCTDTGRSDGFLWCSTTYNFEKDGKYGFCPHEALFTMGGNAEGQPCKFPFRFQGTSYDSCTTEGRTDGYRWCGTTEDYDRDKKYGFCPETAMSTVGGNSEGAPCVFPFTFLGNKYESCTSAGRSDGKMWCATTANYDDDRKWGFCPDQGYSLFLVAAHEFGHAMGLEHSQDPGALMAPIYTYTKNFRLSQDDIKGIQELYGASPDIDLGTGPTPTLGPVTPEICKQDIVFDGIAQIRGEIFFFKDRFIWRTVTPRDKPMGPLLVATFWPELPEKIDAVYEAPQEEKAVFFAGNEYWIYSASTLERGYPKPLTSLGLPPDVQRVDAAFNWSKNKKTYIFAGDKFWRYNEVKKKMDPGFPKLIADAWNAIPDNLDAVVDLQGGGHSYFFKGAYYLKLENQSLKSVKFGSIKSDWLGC
# Summary of the method: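 Compounds first screened in duplicate at a single 25 uM, with actives followed up in concentration series. Recombinant human MMP2 cleaves a fluorogenic substrate; fluorescence taken at 1 h, inhibition fitted relative to DMSO.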
# [7] = target: Collagenase 3 (Homo sapiens) (UniProt P45452); test: NVS_ENZ_hMMP13: NovaScreen (NVS) Enzymatic Assay for human Matrix Metalloproteinase-13 (MMP13) (AID 2283182)
# Summary of the method: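 Recombinant MMP13 cleaving fluorescent substrate, cell-free, measured 1 h after dosing. Primary duplicate screen at 25 uM; actives tested in concentration-response up to 50 uM; loss of signal relative to DMSO.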
# [8] = target: human Matrix Metalloproteinase-9 (MMP9), MMP9 (gene 4318) (UniProt P14780); test: NVS_ENZ_hMMP9: NovaScreen (NVS) Enzymatic Assay for human Matrix Metalloproteinase-9 (MMP9) (AID 2283190);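 further: cell-free recombinant MMP9 protease activity read by fluorescent substrate signal; active means inhibition seen as loss of fluorescence signal versus DMSO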
# Chain of human Matrix Metalloproteinase-9 (MMP9), MMP9 (gene 4318) (P14780 whole entry, looked up): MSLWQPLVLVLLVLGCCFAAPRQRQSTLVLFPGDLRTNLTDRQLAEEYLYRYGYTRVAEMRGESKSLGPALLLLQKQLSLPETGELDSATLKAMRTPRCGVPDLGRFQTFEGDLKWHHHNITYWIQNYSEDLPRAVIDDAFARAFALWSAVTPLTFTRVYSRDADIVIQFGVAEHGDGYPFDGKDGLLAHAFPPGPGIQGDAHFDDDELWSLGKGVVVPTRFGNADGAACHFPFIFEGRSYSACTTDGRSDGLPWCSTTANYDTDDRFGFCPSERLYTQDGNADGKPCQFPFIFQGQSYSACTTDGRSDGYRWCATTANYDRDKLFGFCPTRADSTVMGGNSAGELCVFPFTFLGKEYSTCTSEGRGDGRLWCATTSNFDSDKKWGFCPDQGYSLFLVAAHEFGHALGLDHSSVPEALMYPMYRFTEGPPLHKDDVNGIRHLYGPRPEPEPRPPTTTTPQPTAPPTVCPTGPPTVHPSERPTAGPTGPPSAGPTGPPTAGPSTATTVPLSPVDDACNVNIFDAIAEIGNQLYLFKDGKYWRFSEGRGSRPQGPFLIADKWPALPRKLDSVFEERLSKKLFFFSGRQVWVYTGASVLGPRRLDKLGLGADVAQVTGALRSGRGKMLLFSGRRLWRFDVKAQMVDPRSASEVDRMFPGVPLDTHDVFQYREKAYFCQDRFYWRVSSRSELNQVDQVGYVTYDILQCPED
# Summary of the method: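 Cell-free fluorescence-intensity enzyme activity assay using extracted protein, read 1 h after dosing. Loss of signal versus DMSO baseline indicates inhibition; primary screen in duplicate at 25 uM, actives followed up in concentration series.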
# [9] = target: human Matrix Metalloproteinase-7 (MMP7), MMP7 (gene 4316) (UniProt P09237); test: NVS_ENZ_hMMP7: NovaScreen (NVS) Enzymatic Assay for human Matrix Metalloproteinase-7 (MMP7) (AID 2283183)
# Summary of the method: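 Compounds first tested at 25 uM in duplicate, then at up to 50 uM in concentration series if active. Protease activity measured by fluorescence intensity 1 h after dosing, with fitting relative to DMSO.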
# [10] = target: human Phosphodiesterase 5 (PDE5), PDE5A (gene 8654) (UniProt O76074); test: NVS_ENZ_hPDE5: NovaScreen (NVS) Enzymatic Assay for human Phosphodiesterase 5 (PDE5) (AID 2283194)
# Summary of the method: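 Screening began in duplicate at 25 uM, with actives taken into concentration-response. Enzyme activity of recombinant PDE5 toward its substrate was measured at 1 h by fluorescence mobility-shift detection, relative to DMSO controls.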
# [11] = target: human Protein Tyrosine Phosphatase Non-receptor Type 1 (PTPN1), PTPN1 (gene 5770) (UniProt P18031); test: NVS_ENZ_hPTPN1: NovaScreen (NVS) Enzymatic Assay for human Protein Tyrosine Phosphatase Non-receptor Type 1 (PTPN1) (AID 2283201)
# Chain of human Protein Tyrosine Phosphatase Non-receptor Type 1 (PTPN1), PTPN1 (gene 5770) (P18031 whole entry, looked up): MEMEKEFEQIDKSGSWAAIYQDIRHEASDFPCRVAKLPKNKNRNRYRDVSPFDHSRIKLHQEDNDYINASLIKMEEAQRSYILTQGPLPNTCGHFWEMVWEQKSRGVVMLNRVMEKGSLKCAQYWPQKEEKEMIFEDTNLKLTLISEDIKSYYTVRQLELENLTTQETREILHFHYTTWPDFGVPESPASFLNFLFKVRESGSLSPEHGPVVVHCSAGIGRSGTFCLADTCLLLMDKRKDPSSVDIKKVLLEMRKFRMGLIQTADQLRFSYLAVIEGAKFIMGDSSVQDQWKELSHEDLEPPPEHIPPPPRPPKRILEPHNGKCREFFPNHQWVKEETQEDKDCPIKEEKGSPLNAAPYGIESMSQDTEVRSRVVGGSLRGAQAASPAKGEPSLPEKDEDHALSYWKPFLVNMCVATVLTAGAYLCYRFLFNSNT
# Summary of the method: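 Chemicals were first tested in duplicate at 25 uM, and those passing threshold went on to singleton concentration series topping at 50 uM. Recombinant enzyme, specific substrate, product separated by mobility shift, fluorescence read at 1.33 h; activity loss relative to DMSO.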
# [12] = target: human Matrix Metalloproteinase-3 (MMP3), MMP3 (gene 4314) (UniProt P08254); test: NVS_ENZ_hMMP3: NovaScreen (NVS) Enzymatic Assay for human Matrix Metalloproteinase-3 (MMP3) (AID 2283185)
# Chain of human Matrix Metalloproteinase-3 (MMP3), MMP3 (gene 4314) (P08254 whole entry, looked up): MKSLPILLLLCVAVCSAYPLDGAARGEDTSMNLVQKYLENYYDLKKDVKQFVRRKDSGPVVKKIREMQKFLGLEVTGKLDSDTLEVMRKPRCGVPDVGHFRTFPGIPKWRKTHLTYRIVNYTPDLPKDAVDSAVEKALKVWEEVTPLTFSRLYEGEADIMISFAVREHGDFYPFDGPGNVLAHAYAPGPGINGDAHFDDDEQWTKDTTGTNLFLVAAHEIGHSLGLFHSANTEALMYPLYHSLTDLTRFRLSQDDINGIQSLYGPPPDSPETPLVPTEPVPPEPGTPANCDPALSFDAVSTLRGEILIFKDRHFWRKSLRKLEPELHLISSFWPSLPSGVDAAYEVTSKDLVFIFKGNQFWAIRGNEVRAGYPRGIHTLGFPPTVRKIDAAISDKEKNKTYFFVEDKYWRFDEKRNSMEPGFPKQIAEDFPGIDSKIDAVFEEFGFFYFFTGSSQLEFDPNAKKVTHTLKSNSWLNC
# Summary of the method: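 Fluorescent substrate turnover by recombinant MMP3 read after 1 h, signal loss scored against DMSO. Compounds first run in duplicate at 25 uM single dose, then actives confirmed by concentration series.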
# [13] = target: human Phosphodiesterase 4A1 (PDE4A1), PDE4A (gene 5141) (UniProt P27815); test: NVS_ENZ_hPDE4A1: NovaScreen (NVS) Enzymatic Assay for human Phosphodiesterase 4A1 (PDE4A1) (AID 2283191)
# Summary of the method: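 Fluorescent substrate turnover by recombinant PDE4A1 read after 1 h by mobility-shift separation. Primary duplicate screen at 25 uM; hits retested in concentration series with a 50 uM maximum, relative to DMSO.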
# [14] = target: human Phosphodiesterase 10 (PDE10), PDE10A (gene 10846) (UniProt Q9Y233); test: NVS_ENZ_hPDE10: NovaScreen (NVS) Enzymatic Assay for human Phosphodiesterase 10 (PDE10) (AID 2283195)
# Summary of the method: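 Readout is fluorescence intensity following electrophoretic mobility-shift separation, 1 h after dosing of isolated PDE10A protein. Hits meeting a preset threshold at 25 uM went to concentration series (max 50 uM), analysed relative to DMSO.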
# [15] = target: Tyrosine-protein phosphatase non-receptor type 14 (Homo sapiens) (UniProt Q15678); test: NVS_ENZ_hPTPN14: NovaScreen (NVS) Enzymatic Assay for human Protein Tyrosine Phosphatase Non-receptor Type 14 (PTPN14) (AID 2283206)
# Summary of the method: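 Fluorescent substrate turnover by recombinant human PTPN14 was measured 0.5 h after compound addition, with substrate and product separated by mobility shift. Single-point screening at 25 uM, then concentration-response up to 50 uM for chemicals meeting threshold (e.g., 30% inhibition).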
# [16] = target: human Phosphoinositide 3-kinase alpha (PI3Ka), PIK3CA (gene 5290) (UniProt P42336); test: NVS_ENZ_hPI3Ka: NovaScreen (NVS) Enzymatic Assay for human Phosphoinositide 3-kinase alpha (PI3Ka) (AID 2283196)
# Chain of human Phosphoinositide 3-kinase alpha (PI3Ka), PIK3CA (gene 5290) (P42336 whole entry, looked up): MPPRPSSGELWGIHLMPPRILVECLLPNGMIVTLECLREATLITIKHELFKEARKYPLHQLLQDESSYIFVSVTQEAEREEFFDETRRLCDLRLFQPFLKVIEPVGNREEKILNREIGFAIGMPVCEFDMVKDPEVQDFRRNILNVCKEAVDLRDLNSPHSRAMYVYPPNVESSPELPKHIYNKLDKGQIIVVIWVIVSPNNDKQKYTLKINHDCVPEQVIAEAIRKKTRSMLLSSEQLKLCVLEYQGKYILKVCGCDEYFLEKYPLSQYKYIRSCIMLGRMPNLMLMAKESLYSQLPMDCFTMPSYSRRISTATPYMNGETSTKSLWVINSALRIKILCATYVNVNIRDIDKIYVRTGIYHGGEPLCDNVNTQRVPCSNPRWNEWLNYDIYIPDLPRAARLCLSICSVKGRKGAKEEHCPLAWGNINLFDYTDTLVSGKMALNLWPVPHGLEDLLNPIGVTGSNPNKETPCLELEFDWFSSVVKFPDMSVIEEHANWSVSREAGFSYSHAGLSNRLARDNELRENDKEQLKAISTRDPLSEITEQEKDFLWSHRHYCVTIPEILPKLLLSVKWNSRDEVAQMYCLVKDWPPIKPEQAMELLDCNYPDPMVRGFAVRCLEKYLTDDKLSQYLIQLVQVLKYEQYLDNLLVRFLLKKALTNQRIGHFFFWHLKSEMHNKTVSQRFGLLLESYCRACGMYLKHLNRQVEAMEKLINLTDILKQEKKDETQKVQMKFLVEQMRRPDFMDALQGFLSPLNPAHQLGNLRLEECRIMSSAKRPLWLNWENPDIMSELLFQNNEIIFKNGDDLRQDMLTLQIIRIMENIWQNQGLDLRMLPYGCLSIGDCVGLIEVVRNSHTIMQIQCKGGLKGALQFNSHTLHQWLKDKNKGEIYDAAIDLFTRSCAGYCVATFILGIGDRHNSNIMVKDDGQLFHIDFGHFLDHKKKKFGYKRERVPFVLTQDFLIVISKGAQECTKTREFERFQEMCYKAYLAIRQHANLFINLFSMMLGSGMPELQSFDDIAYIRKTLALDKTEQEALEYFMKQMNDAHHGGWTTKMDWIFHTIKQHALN
# Summary of the method: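 Enzyme activity as fluorescence after mobility-shift separation of substrate and product, 1 h reaction, recombinant human PI3Kα; concentration-response to 50 uM max for chemicals passing a 25 uM duplicate screen.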
# [17] = target: human Protein Phosphatase, Mg2+/Mn2+ Dependent 1A (PPM1A), PPM1A (gene 5494) (UniProt P35813); test: NVS_ENZ_hPPM1A: NovaScreen (NVS) Enzymatic Assay for human Protein Phosphatase, Mg2+/Mn2+ Dependent 1A (PPM1A) (AID 2283198)
# Summary of the method: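 Primary screen in duplicate at 25 uM, with actives then titrated to a maximum of 50 uM. Recombinant PPM1A dephosphorylation of fluorescent substrate measured at 1 h, with substrate and product separated by mobility shift; inhibition fitted against DMSO.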
# [18] = target: Tyrosine-protein phosphatase non-receptor type 13 (Homo sapiens) (UniProt Q12923); test: NVS_ENZ_hPTPN13: NovaScreen (NVS) Enzymatic Assay for human Protein Tyrosine Phosphatase Non-receptor Type 13 (PTPN13) (AID 2283205)
# Summary of the method: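 Screened first at a single 25 uM in duplicate; compounds passing the threshold (e.g. 30% inhibition) were rerun in concentration series, top 50 uM. Recombinant enzyme, fluorescent substrate, mobility-shift separation, 0.5 h read. Data fitted as inhibition relative to DMSO.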
structure (smiles),measurement,setting,value
CCCC(=O)OCCC(C)C,outcome,[1],inactive
Cc1oc2c(NC(=O)c3c(Cl)cccc3Cl)cccc2c1C(C)(C)O,outcome,[2],inactive
c1ccc2ccccc2c1,outcome,[1],inactive
same,outcome,[3],inactive
same,outcome,[4],inactive
same,outcome,[5],inactive
CC(C)(c1cc(Br)c(O)c(Br)c1)c1cc(Br)c(O)c(Br)c1,outcome,[6],inactive
CCOC(=O)O[C@H](C)OC(=O)c1ccc2c(c1)cc(C(=O)NC1CCN(C(C)C)CC1)n2Cc1cc(-c2ccc(Cl)s2)on1,AC50,[7],15.2 µM (active)
same,AC50,[8],30.9 µM (active)
same,AC50,[4],18.6 µM (active)
Cc1cc2c(cc1C(F)(F)F)N(C(=O)Nc1ccc(Oc3cccnc3C)nc1)CC2,outcome,[2],inactive
NCc1cccc(C2CCN(C(=O)c3ccc(C#Cc4ccccc4F)o3)CC2)c1,AC50,[7],19.5 µM (active)
same,AC50,[6],10.1 µM (active)
same,AC50,[8],30.1 µM (active)
C[C@]12CC[C@@H]3c4ccc(O)cc4CC[C@H]3[C@@H]1CC[C@H]2O,outcome,[9],inactive
CC(C)(C)c1csc(-c2cc3cc(OCc4ccccc4CC(=O)O)ccc3o2)n1,outcome,[1],inactive
same,outcome,[10],inactive
same,outcome,[11],inactive
same,outcome,[5],inactive
CCCCOC(=O)c1ccc(O)cc1,AC50,[7],25 µM (active)
same,outcome,[12],inactive
CCCCCCCCOc1ccc(C(=O)c2ccccc2)c(O)c1,outcome,[12],inactive
CN1C(=O)N(c2ccccc2Br)Cc2cnc(Nc3ccc4c(c3)OCC(CO)O4)nc21 (centres undefined),outcome,[2],inactive
same,outcome,[12],inactive
same,AC50,[13],6.38 µM (active)
same,AC50,[14],1.09 µM (active)
same,outcome,[11],inactive
same,outcome,[15],inactive
Cc1c2ccccc2c(C)c2c1ccc1ccccc12,outcome,[7],inactive
same,outcome,[4],inactive
CCCCCCCCOC(=O)c1cc(O)c(O)c(O)c1,outcome,[2],inactive
same,AC50,[7],2.83 µM (active)
same,AC50,[9],22.1 µM (active)
same,AC50,[6],1.47 µM (active)
same,AC50,[12],5.82 µM (active)
same,AC50,[8],1.09 µM (active)
same,outcome,[16],inactive
CC(C)(O)c1ccc(CNC(=O)c2cccnc2Oc2ccc3nonc3c2)cc1,outcome,[17],inactive
O=C1c2ccccc2C(=O)N1CCc1noc(-c2ccc(CN3CCCCCC3)s2)n1,outcome,[5],inactive
Oc1ccc2ccccc2c1,outcome,[15],inactive
CCCCOC(=O)CC(CC(=O)OCCCC)(OC(C)=O)C(=O)OCCCC,outcome,[18],inactive
CCCCCCCCN(C)CCCCCCCC,outcome,[16],inactive
same,outcome,[17],inactive
O=C(Nc1ccc(Cl)cc1)Nc1ccc(Cl)c(Cl)c1,outcome,[13],inactive
COc1ccc2cc(S(=O)(=O)N[C@H](CC(=O)N[C@H](Cc3ccc(CN4[C@H](C)CCC[C@@H]4C)cc3)C(=O)N(C)C(C)C)c3ccc4c(c3)OCO4)ccc2c1,outcome,[8],inactive
O=C=NCCCCCCN=C=O,outcome,[8],inactive
O=C(O)c1ccccc1-n1cc(C(=O)O)c(=O)c2cc(Nc3c(F)cc(F)cc3Cl)c(Cl)cc21,AC50,[12],21.8 µM (active)
O=C1CCC(C2CCCCC2)CC1,outcome,[12],inactive
same,outcome,[5],inactive
COc1cccc([C@H](O)C2CCN(CCc3ccc(F)cc3)CC2)c1OC,outcome,[13],inactive
same,outcome,[10],inactive
CC[C@@H]1C[C@H](N(Cc2cc(C(F)(F)F)cc(C(F)(F)F)c2)C(C)=O)c2cc(C(F)(F)F)ccc2N1C(=O)OC(C)C,outcome,[11],inactive
O=C(O)Cc1cc(I)c(Oc2ccc(O)c(I)c2)c(I)c1,outcome,[12],inactive
same,AC50,[14],3.32 µM (active)
CCCCCCCCCC(=O)O,outcome,[17],inactive
CCCOC(=O)c1cc(O)c(O)c(O)c1,AC50,[12],11.9 µM (active)
O=C(O)c1ccccc1C(=O)OCc1ccccc1,outcome,[3],inactive
CN(C)C(=O)C1(N2CCCCC2)CCN(CC[C@@]2(c3ccc(Cl)c(Cl)c3)CN(C(=O)c3ccccc3)CCO2)CC1,outcome,[8],inactive
same,outcome,[10],inactive
CC[C@H](NC(=O)c1cc(F)ccc1NS(=O)(=O)c1cccc2cccnc12)c1ccccc1,outcome,[10],inactive
same,outcome,[4],inactive
c1ccc(C[n+]2cccc3ccccc32)cc1,outcome,[11],inactive
Cc1cc(F)ccc1-c1cc(N2CC[C@@H](O)[C@H]2CO)ncc1N(C)C(=O)C(C)(C)c1cc(C(F)(F)F)cc(C(F)(F)F)c1,AC50,[10],4.05 µM (active)
O=C1O[C@H]([C@@H](O)CO)C(O)=C1O,outcome,[12],inactive
same,outcome,[16],inactive
Clc1cc(Cl)c2c(c1)N=C1CCCCCN1C2,outcome,[13],inactive
same,outcome,[10],inactive
CN(C)c1ccc(C(=C2C=CC(=[N+](C)C)C=C2)c2ccc(N(C)C)cc2)cc1,outcome,[12],inactive
same,AC50,[8],14.5 µM (active)
CCN(CC)C(=O)c1cc(S(=O)(=O)Cc2ccccc2)c(N2CCC(c3ccccc3)CC2)cc1N(CC)CCN(C)C,outcome,[3],inactive
same,AC50,[13],9.38 µM (active)
same,outcome,[10],inactive
same,AC50,[14],16 µM (active)
same,outcome,[18],inactive
